# Assay outcomes (PubChem)
# D2 ag-1: agonists of human D2 dopamine receptor; P14416; HEK293 T-REx D2 cells, calcium flux agonist mode; activation, % at 2 µM; 340,000 tested, 0.53% active;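 active means activation over 3 SD above normal in the single-dose calcium agonist read, cut at about 30% in these data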; further: 0% is about no effect
# Target sequence (P14416 whole entry, looked up): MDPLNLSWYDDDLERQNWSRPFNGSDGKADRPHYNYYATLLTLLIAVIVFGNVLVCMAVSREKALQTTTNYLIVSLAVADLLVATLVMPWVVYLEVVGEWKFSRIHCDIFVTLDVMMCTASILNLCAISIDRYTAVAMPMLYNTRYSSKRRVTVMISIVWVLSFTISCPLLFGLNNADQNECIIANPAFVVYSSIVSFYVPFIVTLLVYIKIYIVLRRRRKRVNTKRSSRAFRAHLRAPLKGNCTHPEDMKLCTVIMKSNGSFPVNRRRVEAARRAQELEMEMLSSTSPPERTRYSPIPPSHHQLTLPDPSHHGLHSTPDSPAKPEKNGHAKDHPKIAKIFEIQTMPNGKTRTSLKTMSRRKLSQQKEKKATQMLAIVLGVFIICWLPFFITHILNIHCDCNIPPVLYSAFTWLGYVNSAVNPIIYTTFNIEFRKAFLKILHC
#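 HEK293 Trex D2 cells, tetracycline-induced, o/n 30 C 5% CO2; no-wash Ca dye, RT 30–90 min; 10-cycle baseline, 23 nl cpd added, kinetic Ca read 180 s; agonist hits = positive Ca response.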
# D2 ag-2: agonists of human D2 dopamine receptor (beta-arrestin); P14416; DiscoveRx PathHunter D2 beta-arrestin, luminescence, 90 min; 100% = 57 uM dopamine signal; activation, % (no concentration beside the values); 360,000 tested, 0.084% active; in the data active means activation above about 40%; inconclusive means between about 15% and that limit
#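 DiscoveRx PathHunter D2 beta-arrestin cells (2,100/well) attached overnight, then compound-stimulated 90 min at 37 C in HBSS/10 mM HEPES/0.1% Tween-20 buffer; beta-galactosidase complementation read by luminescence after 1 h at ambient temperature. Dopamine 57 uM final (EC100) as control.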
# D2 antagonist: D2 dopamine receptor (human) antagonism | P14416 | AID 485344 | HEK293 TREx D2 cells, calcium flux, dopamine EC80 | inhibition, % at 10 µM | 340,000 tested, 2% active; in the data active means inhibition above about 30%; inactive means below that, where a call was filed; further: 0% is about no effect
#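 Tetracycline-induced HEK293 TREx cells expressing D2 receptor forced-coupled to calcium signalling, loaded with no-wash calcium dye. Compounds added and calcium flux read 180 s, then dopamine added at EC80 and read a further 180 s.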
# D2 PAM-1: D2 dopamine receptor (human) potentiation; P14416; HEK293 T-REx D2, calcium flux, EC20 dopamine potentiation; potentiation, % at 10 µM; 340,000 tested, 0.34% active;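 active means potentiation over 3 SD above the plate norm, cut at about 30% in these data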; further: 0% is about no effect
#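 Potentiation of an EC20 dopamine calcium response measured kinetically over 180 s, after a preceding 180 s compound-only read flagging agonists. Cells: inducible Hek293 Trex D2 line, 4000/well, cultured overnight at 30 C before dye loading.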
# D2 PAM-2: potentiates the human D2 dopamine receptor allosterically | DiscoveRx D2 beta-arrestin cells, luminescence, 90 min; 100% = 57 uM dopamine signal | potentiation, % (concentration not given with the values) | 360,000 tested, 0.23% active; in the data active means potentiation above about 50%; inconclusive means mostly about 30% to 49%
#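 PathHunter beta-arrestin assay in DiscoveRx D2 cells. Compounds were added with an EC20 of dopamine (50 nM final) for 90 min at 37 deg C. Luminescence was read 1 h after detection reagent, with 57 uM dopamine as the EC100 control.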
# An asterisk follows results filed as active; u = inconclusive; x = no result shown. In the library only some 2.4% were active in any assay of this set; here they are far more common.
SMILES,D2 ag-1,D2 ag-2,D2 antagonist,D2 PAM-1,D2 PAM-2
O=C(c1ccccc1)N(Cc1ccco1)C1CCS(=O)(=O)C1 (configuration not stated),4,-3,37*,2,-9
CCN(C(=O)C1CCC(CNS(=O)(=O)c2cccc3nsnc23)CC1)c1cccc(C)c1 (configuration not stated),0,x,x,3,x
COc1ccccc1N1CCN(CC(=O)c2c(C)[nH]c3ccccc23)CC1,1,0,31*,-26,-34
Cc1ccc(NC(=O)N2CCC(C(=O)NCc3ccccc3)CC2)cc1,0,-2,39*,-7,-12
CCc1ccc(S(=O)(=O)c2nnn3c2nc(N2CCOCC2)c2ccccc23)cc1,-1,-6,3,32*,-2
COc1ccc(C(=O)Oc2cc(N)n(S(=O)(=O)c3ccc(C)cc3)n2)cc1,1,-10,38*,7,-12
COC(=O)[C@H](CC(C)C)NS(=O)(=O)c1ccccc1,-2,-2,17,3,-9
CCc1noc(C)c1C(=O)NNC(=O)c1ccccc1,0,-3,-11,-8,0
Cc1ccc(C(=O)Nc2cccc(C(F)(F)F)c2)cc1Nc1cnccn1,0,-2,59*,0,-29
Cn1c(COc2ccccc2)nnc1SCc1cc(=O)[nH]c2ccccc12,1,1,39*,2,1
COc1ccccc1C(=O)NC1CC2CCC(C1)N2Cc1ccccc1 (configuration not stated),-1,1,89*,-32,-5
Cc1ccnn1CC(=O)N/N=C/c1c[nH]c2ccccc12,0,-2,-18,-1,-2
Cc1ccc(Nc2c(-c3ccc(C)o3)nc3ncccn23)cc1,1,8,-7,13,5
C=CCn1c(SCC(=O)Nc2ccc(C(=O)O)cc2)nc2sc(C)c(C)c2c1=O,0,-2,-2,3,-2
CCOC(=O)Cn1nc(Cc2ccccc2)c2ccccc2c1=O,0,-6,13,43*,-7
O=c1c2cc(N3CCOCC3)ccc2[nH]c(=S)n1CCCN1CCN(c2ccccc2F)CC1,70*,x,84*,-28,x
COc1ccccc1C/C(N)=N/OC(=O)c1ccc(C)c([N+](=O)[O-])c1,x,u,x,16,145*
CCOc1ccc(-c2cc3nc(C4CCN(C(=O)OC(C)(C)C)CC4)c(C(=O)Nc4ccc(C)c(F)c4)cn3n2)cc1,-1,x,x,3,x
CCn1cc(C(=O)N2CCN(c3cccc(C)c3)C(C)C2)c(=O)c2cc(S(=O)(=O)N3CCOCC3)ccc21 (configuration not stated),0,x,x,x,x
COc1cc(F)ccc1CN1CCC(C(=O)Nc2ccc(Oc3ccccc3)nc2)CC1,1,-8,40*,-11,-17
CCCCN(C=O)c1c(CC)nc2c(OCCOc3ccccc3)cccn12,x,-6,x,x,-4
COCCn1c(C)cc(O)c(C(c2ccccc2)N2CCN(c3ccc(F)cc3)CC2)c1=O (configuration not stated),x,x,x,6,x
Cc1ccc(-c2nc(CS(=O)CC(=O)NCCN(CC(C)C)CC(C)C)c(C)o2)cc1 (configuration not stated),-1,-1,1,106*,-4
O=C(Nc1cccc(C(F)(F)F)c1)c1cc2nc(-c3ccc4c(c3)OCO4)cc(C(F)(F)F)n2n1,0,x,x,-2,x
COC(=O)CC(c1ccc(C(C)C)cc1)n1cccc1 (configuration not stated),0,2,-6,9,0
SMILES,D2 ag-1,D2 ag-2,D2 antagonist,D2 PAM-1,D2 PAM-2
COc1cccc(C(=O)C2CCCN(Cc3cccn3-c3cccnc3)C2)c1 (configuration not stated),0,1,-2,-20,-11
COc1ccc(Br)cc1CNc1ccc(O)cc1,-1,10,13,x,55*
Cc1ccccc1N(CC(=O)O)S(C)(=O)=O,0,-4,13,31*,25
c1ccc(-c2ccccc2OCCN2CCCC2)cc1,0,5,82*,-22,-25
CCCCC1Cc2[nH]c(=S)[nH]c(=O)c2C(c2ccc(F)cc2)O1 (configuration not stated),x,7,x,x,-4
O=C(COC(=O)C1CCN(S(=O)(=O)c2cc([N+](=O)[O-])ccc2Cl)CC1)Nc1ncc(Cl)cc1Cl,1,3,14,-7,70*
COc1ccc(-c2nc3n(n2)C(c2ccc(OC)c(OC)c2)C(C(=O)Nc2cccnc2)=C(C)N3)cc1 (configuration not stated),1,x,x,-13,x
O=C(Nc1ccc(S(=O)(=O)N2CCCCC2)cc1)C1CCCO1 (configuration not stated),0,-2,-2,-3,-4
COC(=O)[C@@H]1[C@H]2C[C@H]3c4[nH]c5ccccc5c4CCN3C[C@@H]2CC[C@@H]1O,0,-3,58*,-25,-34
CCN1/C(=C/C=C/c2oc3ccc(-c4ccccc4)cc3[n+]2CC)Oc2ccc(-c3ccccc3)cc21,149*,-6,76*,-26,-24
Cc1ccc(S(=O)(=O)N2CCN(C(=O)COC(=O)Cc3ccc(Cl)cc3)CC2)c(C)c1,1,-2,16,-2,2
CCCNC(=O)N1[C@H](c2cccs2)[C@@H](C)C(=O)[C@@H](C)[C@@H]1c1cccs1,-1,x,x,-3,x
CCn1cc(C(=O)N2CCCC(C(=O)c3cccc(C(F)(F)F)c3)C2)cn1 (configuration not stated),x,-2,x,x,-8
O=C(CSc1nc(=O)[nH]c2c1CCCC2)NCc1ccccc1Cl,1,x,x,-1,x
COc1cccc(-n2ccnc2SCC(=O)Nc2ccccc2)c1,0,-4,50*,-23,-32
O=C(c1cc2ccccc2o1)N1CCN(C/C=C/c2ccccc2)CC1,-2,-3,77*,-33,-36
Cc1cccc(NC(=S)NC2CC3CCCC(C2)N3Cc2cccs2)c1C (configuration not stated),0,-1,69*,-22,-24
CCC(C)[C@H](NC(=O)NC1CCN(Cc2ccccc2)CC1)C(=O)OC (some centres not stated),0,-3,57*,-20,-21
CCN(CC)CCNC(=O)c1ccc(-c2nc(CS(=O)(=O)c3ccc(C)cc3)c(C)o2)cc1,1,x,x,-7,x
COc1cc2[nH]c(=O)n(CCCC(=O)N3CC=C(c4ccccc4)CC3)c(=O)c2cc1OC,1,-3,3,4,-1
CCOC(=O)C1CCN(S(=O)(=O)c2cc(-c3onc(C)c3C)ccc2C)CC1,0,x,x,x,x
O=C(COC(=O)/C=C/c1cccc(C(F)(F)F)c1)NCc1ccccc1,1,-4,33*,12,5
CCOCCC(=O)Nc1ncc(S(=O)(=O)c2ccc([N+](=O)[O-])cc2)s1,x,u,x,x,-2
Cc1c(/C=C(\C#N)C(=O)NCc2ccccc2)cc(C#N)n1C,0,-6,37*,-18,-19
COc1ccc(NC(=O)c2cc(C3CCCCN3C(=O)OCCF)on2)c(C)c1 (configuration not stated),x,-4,x,x,-8
